Inconclusive results are not listed. Active and inactive are the calls of the source. Calls follow the shape of the dose curve; as a rule, active = well fitted inhibition curve with a large enough effect; inconclusive = small, poorly fitted or top-dose-only effect; inactive = flat fitted curve, though single readings scatter.
Experiments:
Experiment in all cases: qHTS profiling for inhibitors of Plasmodium falciparum proliferation (AID 504749); also: nearly all actives have a fitted effect of over 60% in size
Conditions in all cases: P. falciparum in erythrocytes, SYBR Green DNA, 72 h; series mostly up to 28.7 µM
[1] = system: CP256
Summary of the method: (§1)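 SYBR Green fluorescence of parasite DNA, read after lysis and overnight dark incubation, measured growth over 72 h in erythrocyte culture at 0.3% parasitemia and 2.5% hematocrit. Data normalised to DMSO and 0.29 uM artemisinin, with plate-drift correction.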

[2] = system: CP262
Summary of the method: as §1

[3] = system: CP265
Summary of the method: as §1

[4] = system: CP266
Summary of the method: as §1

[5] = system: CP268
Summary of the method: as §1

[6] = system: CP269
Summary of the method: as §1

[7] = system: CP286
Summary of the method: as §1

[8] = system: CP291
Summary of the method: as §1

[9] = system: CP297
Summary of the method: as §1

[10] = system: CP305
Summary of the method: as §1

[11] = system: CP315
Summary of the method: as §1

[12] = system: CP325
Summary of the method: as §1

[13] = system: CP329
Summary of the method: as §1

[14] = system: DFO2036
Summary of the method: as §1

[15] = system: DIV30
Summary of the method: as §1

[16] = system: Dd2
Summary of the method: as §1

[17] = system: DIV14
Summary of the method: as §1

[18] = system: DIV17
Summary of the method: as §1

[19] = system: CP260
Summary of the method: as §1

[20] = system: CP335
Summary of the method: as §1

Measured: Potency
Potency is read from the fitted curve at half-maximal effect.

c1ccc2c(c1)OCC(C1=NCCN1)O2 (configuration not stated)
not listed: [17] | [18] | [19] | [20]
inactive: all other assays above

CC(C)(C)NCC(O)c1cc(Cl)c(N)c(Cl)c1 (configuration not stated)
active: [17] 12 µM | [18] 8.49 µM | [16] 12.6 µM
inactive: [1] | [4] | [5] | [7] | [11] | [12] | [13] | [14]

CCN(CC)CCOC(=O)C(O)(c1ccccc1)c1ccccc1
not listed: [1] | [9] | [17] | [20]
inactive: all other assays above

CC(=O)[C@H]1CC[C@H]2[C@@H]3CC[C@H]4C[C@](C)(O)CC[C@]4(C)[C@H]3CC[C@]12C
not listed: [19]
inactive: all other assays above

CCC(C(N)=O)N1CCCC1=O (configuration not stated)
not listed: [2]
inactive: all other assays above

CCCN1CCC[C@@H]2Cc3[nH]ncc3C[C@H]21
not listed: [1] | [3] | [7] | [14] | [16] | [19]
inactive: all other assays above

Cc1ccc(-c2nc3ccc(C)cn3c2CC(=O)N(C)C)cc1
not listed: [1] | [9] | [14]
inactive: all other assays above

From PubChem BioAssay (NCATS)
